Test results published in PubChem BioAssay (NCATS).
Active and inactive are the calls of the source. The call rests on the fitted dose curve.

assay: Cell Proliferation Assay Versus the ED40515 IL2 Independent ATL cell lines (AID 1053194); settings: ED40515 IL2-independent ATL cells
Source text: Adult T-cell leukemia (ATL) develops in individuals infected with human T-cell lymphotropic virus-1 (HTLV-1). Clinically, ATL is subclassified into four subtypes: smoldering, chronic, lymphomatous, and acute. Two autocrine loops (IL-2/IL-2Ralpha and IL-15/IL-15Ralpha) and one paracrine stimulation loop that involves IL-9 expression by ATL cells and IL-9Ralpha expression on monocytes are required to maintain viability and proliferation in the smoldering and chronic forms of the disease. These assays examined the differential response profiles for the MIPE library of approved and investigational drugs versus an IL2 dependent and independent matched ATL cell line, with the current submission examining the differential response profiles for drugs on an IL2 independent matched ATL cell line
Plate log growing ED40515 -IL2 cells: 1000cells/ well in 5uL phenol red free RPMI +5% FBS +1x p/s, Glutamine using 1536 well white griener tissue culture plates and multidrop cassette acoustic dispensing Columns 1 and 3 DMSO Columns 2 and 4, 9.2 uM Bortezomib Incubate 48 hours for celltiter glo 37C with 5%CO2 and 95% humidity with low evaporation lids Dispense 3 uL per well of cell titer glo with multidrop Incubate for 15 minutes at RT Read on VL/2 using Luminesence Wheel (Filter A)

Row | Structure (SMILES) | Potency
1 | CNC(=O)c1ccccc1Sc1ccc2c(/C=C/c3ccccn3)n[nH]c2c1 | 16.6 µM (active)
2 | COc1ccc(CCN2CCN(CCCc3ccccc3)CC2)cc1OC | 7.43 µM (active)
3 | O=C(O)c1ccc(-c2c[nH]c3ccc(-c4ccccc4)cc23)cc1C1CCCC1 | 2.35 µM (active)
4 | Cc1cnc(Nc2ccc(OCCN3CCCC3)cc2)nc1Nc1cccc(S(=O)(=O)NC(C)(C)C)c1 | 33.2 µM (active)
5 | CC(C)(N)C(=O)N[C@H](COCc1ccccc1)C(=O)N1CCC2(CC1)CN(S(C)(=O)=O)c1ccccc12 | 7.43 µM (active)
6 | OC[C@H](Cc1ccccc1)Nc1nc(Oc2ccc3c(c2)CCC3)nc2c1ncn2Cc1ccc(-c2ccccc2)cc1 | 4.69 µM (active)
7 | CCOc1cc(C=C2C(=O)N(c3ccccc3)N=C2C)cc(Cl)c1OCC(=O)OC | 29.6 µM (active)
8 | Cc1ccc(NC(=O)c2cccc(C(C)(C)C#N)c2)cc1Nc1ccc2ncn(C)c(=O)c2c1 | 26.4 µM (active)
9 | COc1ccccc1-c1cccc(-c2c(O)c3cc(C#N)c(Cl)cc3[nH]c2=O)c1 | 16.6 µM (active)
10 | C/C(=C\C(=O)Nc1ccccc1C(=O)O)c1ccc2ccccc2c1 | 8.33 µM (active)
11 | S=C(NCc1ccc2c(c1)OCO2)N1CCN(c2ncnc3c2oc2ccccc23)CC1 | 3.32 µM (active)
12 | CCOC(=O)N[C@@H]1CC[C@@H]2[C@@H](C1)C[C@H]1C(=O)O[C@H](C)[C@H]1[C@@H]2C=Cc1ccc(-c2cccc(F)c2)cn1 | 16.6 µM (active)
13 | Cc1ccc2c(c1)C(=O)[C@@]1(O)CCN(c3ccccc3)C1=N2 | 13.2 µM (active)
14 | Oc1cccc(-c2nc(N3CCOCC3)c3oc4ncccc4c3n2)c1 | 1.32 µM (active)
15 | OCCC#Cc1nc(-c2ccc(F)cc2)c(-c2ccncc2)n1CCCc1ccccc1 | 23.5 µM (active)
16 | C[C@]12CC[C@H](O)CC1=CC[C@@H]1[C@H]2CC[C@]2(C)C(c3cccnc3)=CC[C@H]12 | 26.4 µM (active)
17 | Cc1ccccc1C(C(=O)NC1CCCC1)N(C(=O)Cn1cnc2ccccc21)c1cccc(F)c1 (stereo not given) | 20.9 µM (active)
18 | COc1ccc2nc(S(=O)Cc3ncc(C)c(OC)c3C)[nH]c2c1 (stereo not given) | 1.05 µM (active)
19 | CO[C@@H]1[C@H](N(C)C(=O)c2ccccc2)C[C@H]2O[C@]1(C)n1c3ccccc3c3c4c(c5c6ccccc6n2c5c31)C(=O)NC4 | 0.743 µM (active)
20 | COc1ccc(-c2c(-c3ccc(O)cc3O)n[nH]c2C)cc1 | 23.5 µM (active)

Row | Structure (SMILES) | Potency
21 | NC(=O)c1ccc(I)c([N+](=O)[O-])c1 | 16.6 µM (active)
22 | CS(=O)(=O)c1cccc(CNc2nc(Nc3ccc4c(c3)CCC(=O)N4)ncc2C(F)(F)F)c1 | 4.69 µM (active)
23 | CC[C@@H](C)[C@H](NC(=O)[C@H](CC1CCCCC1)NC(=O)c1ccno1)C(=O)N1CCC2(CCc3ccccc32)CC1 | 10.5 µM (active)
24 | CC(C)(Sc1ccc(CCN(CCCCC2CCCCC2)C(=O)NC2CCCCC2)cc1)C(=O)O | 33.2 µM (active)
25 | OC(CN1CCC(Cc2ccc(F)cc2)CC1)c1ccc(Cl)cc1 (stereo not given) | 26.4 µM (active)
26 | CC(=O)NC(C)c1ccc(Oc2ccc(OC(C)C)cc2)cc1 (stereo not given) | 10.5 µM (active)
27 | Cc1ccnc(NS(=O)(=O)c2ccc(NC(=O)Nc3ccc(S(=O)(=O)Nc4nccc(C)n4)cc3)cc2)n1 | 6.62 µM (active)
28 | O=C(Nc1nc2ccccc2n1CCN1CCOCC1)c1cccc([N+](=O)[O-])c1 | 18.7 µM (active)
29 | Nc1ncnc2nc(-c3ccc(N4CCOCC4)nc3)cc(-c3cccc(Br)c3)c12 | 29.6 µM (active)
30 | CC1(C)CNc2cc(NC(=O)c3cccnc3NCc3ccncc3)ccc21 | 33.2 µM (active)
31 | Cc1ccc(-n2nc(C(C)(C)C)cc2NC(=O)Nc2ccc(OCCN3CCOCC3)c3ccccc23)cc1 | 26.4 µM (active)
32 | CCN(CCCO)CCCOc1ccc2c(Nc3cc(CC(=O)Nc4cccc(F)c4)[nH]n3)ncnc2c1 | 26.4 µM (active)
33 | CC1(C)SCCN(S(=O)(=O)c2ccc(OCC#CCO)cc2)[C@@H]1C(=O)NO | 37.2 µM (active)
34 | C#Cc1cccc(Nc2ncnc3cc(OCCOC)c(OCCOC)cc23)c1 | 11.8 µM (active)
35 | CCc1cc(Nc2nccc(-c3c(-c4ccc(OC)c(C(=O)Nc5c(F)cccc5F)c4)nc4ccccn34)n2)c(OC)cc1N1CCC(N2CCN(S(C)(=O)=O)CC2)CC1 | 4.69 µM (active)
36 | CCCCCCCc1ccc(CCc2cccc(O)c2C(=O)O)cc1 | 16.6 µM (active)
37 | CC(C)C[C@H](NC(=O)[C@@H](O)[C@H](N)Cc1ccccc1)C(=O)O | 6.62 µM (active)
38 | Cc1c(C)c2c(c(C)c1O)CCC(C)(COc1ccc(CC3SC(=O)NC3=O)cc1)O2 (stereo not given) | 37.2 µM (active)
39 | COc1ccc(-c2ccc3c(N4CCOCC4)nc(N4C[C@@H](C)O[C@@H](C)C4)nc3n2)cc1CO | 0.59 µM (active)
40 | COc1ccc(-c2ccc3c(N4CCOC[C@H]4C)nc(N4CCOC[C@H]4C)nc3n2)cc1CO | 0.0083 µM (active)
